Data: the supplement of paper PMC10646978
± gives the standard deviation.

Legend:
Details in all cases: modulator concentration 10 µM
[1] = tested on: RAW-Dual (murine macrophage reporter line); assay: NF-kB reporter (SEAP) activity fold change vs agonist alone; higher = enhanced NF-kB activity
Outline: (§1)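 In 384-well plates holding 50 000 RAW-Dual murine macrophage reporter cells per well, compound at 10 μM final was pre-incubated for 1 hour at 37 °C, after which a PRR agonist was added overnight. Supernatant SEAP read with QUANTI-Blue at 620 nm absorbance reported NF-κB, and Lucia luciferase read with QUANTI-Luc luminescence reported IRF. Fold change values come from dividing each reporter signal by the mean of agonist-only control wells on the same plate, averaged over replicate plates with propagated errors.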

[2] = tested on: RAW-Dual (murine macrophage reporter line); assay: IRF reporter (Lucia luciferase) activity fold change vs agonist alone; higher = enhanced IRF activity
Outline: as §1

[3] = tested on: RAW-Dual (murine macrophage reporter line); assay: viability score (confluency relative to resting cells, overnight) (fraction); higher = more viable, active = viable (0.7 or more)
Outline: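 In 384-well plates, RAW-Dual macrophages received compound at a final 10 μM overnight. Two confluency masks were then made with IncuCyte software from IncuCyte images of all imaged wells. The viability score is defined as confluency relative to resting cells. Passing the cutoff required both masks to lie above 70% of resting cells.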

[4] = agonist: CpG ODN 1826 0.5 ug/mL

SMILES | NF-kB reporter [1, 4] | NF-kB reporter ([1]; agonist: LPS 0.1 ug/mL) | NF-kB reporter ([1]; agonist: MPLA […]) | IRF reporter ([2]; agonist: 3'3'-cGAMP 10 ug/mL) | IRF reporter ([2]; agonist: LPS 0.1 ug/mL) | IRF reporter ([2]; agonist: MPLA […]) | viability score [3]
CC(=NN1CCN(C2c3ccccc3-c3ccccc32)CC1)c1ccccc1O | 0.953 ± 0.12 | 0.94 ± 0.052 | 0.962 ± 0.069 | 1.02 ± 0.036 | 1.35 ± 0.12 | 0.984 ± 0.086 | 1.02 (active)
Br.CCCCn1c(=N)n(CC(=O)OC)c2ccccc21 | 1.13 ± 0.1 | 0.957 ± 0.081 | 1.05 ± 0.059 | 0.955 ± 0.055 | 1 ± 0.055 | 1.15 ± 0.15 | 0.999 (active)
CC(=O)NC(NC(C)=O)c1cccc([N+](=O)[O-])c1 | 1.15 ± 0.12 | 1 ± 0.13 | 0.998 ± 0.039 | 0.968 ± 0.043 | 0.99 ± 0.085 | 1.05 ± 0.12 | 0.995 (active)
CC[C@H](Nc1ncnc2[nH]cnc12)c1nc2cccc(F)c2c(=O)n1-c1ccccc1 | 1.18 ± 0.27 | 0.973 ± 0.11 | 1.04 ± 0.067 | 0.641 ± 0.023 | 0.763 ± 0.073 | 0.997 ± 0.18 | 0.964 (active)
CCN(CC)CCNC(=O)c1ccc(N)cc1.Cl | 0.962 ± 0.14 | 0.935 ± 0.4 | 0.887 ± 0.052 | 0.952 ± 0.029 | 1.29 ± 0.3 | 1.29 ± 0.097 | 0.993 (active)
Cc1cccc(C(=O)N2N=C(c3ccccc3)CC2(O)C(F)(F)F)c1 (configuration not stated) | 1.29 ± 0.1 | 1.13 ± 0.062 | 1.46 ± 0.087 | 1.58 ± 0.049 | 3.2 ± 0.32 | 1.79 ± 0.12 | 0.254 (inactive)
COc1ccc(N(CC(=O)N2CCc3ccccc3C2)S(C)(=O)=O)cc1Cl | 1.18 ± 0.12 | 1.05 ± 0.077 | 0.987 ± 0.059 | 1.06 ± 0.033 | 1.52 ± 0.12 | 1.11 ± 0.13 | 1.01 (active)
CCN(CC)c1nc(Nc2ccc([N+](=O)[O-])cc2)nc(N(CC)CC)n1 | 0.635 ± 0.04 | 1.07 ± 0.069 | 0.953 ± 0.058 | 0.972 ± 0.044 | 1.16 ± 0.12 | 1.01 ± 0.12 | 0.998 (active)
CSCCC(NC(=O)C(=Cc1ccccc1)NC(=O)c1ccco1)C(=O)O (configuration not stated) | 0.764 ± 0.066 | 0.842 ± 0.054 | 0.936 ± 0.081 | 1.05 ± 0.05 | 1.33 ± 0.081 | 1.49 ± 0.14 | 1 (active)
COc1ccc(CC(=O)Nc2ccc(C)c(N3CCCCC3=O)c2)cc1OC | 1.42 ± 0.34 | 1.18 ± 0.09 | 1.06 ± 0.071 | 0.937 ± 0.059 | 0.98 ± 0.14 | 1.06 ± 0.12 | 1 (active)
COc1ccc(-c2ccc(OCCNC(=O)Cc3ccc(Br)cc3)nn2)cc1 | 0.959 ± 0.049 | 1.08 ± 0.084 | 0.908 ± 0.055 | 1.02 ± 0.085 | 1.09 ± 0.2 | 1.07 ± 0.31 | 1 (active)
COc1ccc(S(=O)(=O)NC(C)C)c2ccccc12 | 0.904 ± 0.09 | 0.942 ± 0.084 | 1.06 ± 0.06 | 0.999 ± 0.074 | 1.01 ± 0.13 | 1.08 ± 0.39 | 0.951 (active)
Ic1cccc(Cn2nnc(-c3ccccc3)n2)c1 | 0.76 ± 0.06 | 0.98 ± 0.048 | 1.38 ± 0.15 | 0.872 ± 0.04 | 1.28 ± 0.12 | 1.51 ± 0.18 | 1.01 (active)
C=Cc1c(C)c2cc3nc(cc4[nH]c(cc5nc(cc1[nH]2)C(C)=C5CCC(=O)O)c(CCC(=O)OC)c4C)[C@@]1(C)C3=CC=C(C(=O)OC)[C@H]1C(=O)OC | 0.419 ± 0.077 | 0.077 ± 0.012 | 0.123 ± 0.0057 | 0.0175 ± 0.0038 | 0.0424 ± 0.018 | 0.0518 ± 0.015 | 0.344 (inactive)
CC(C)(C)NCC(O)COc1cccc2c1CCC(=O)N2.Cl (configuration not stated) | 1.14 ± 0.17 | 1.12 ± 0.25 | 1.03 ± 0.12 | 0.941 ± 0.037 | 1.33 ± 0.26 | 1.03 ± 0.19 | 0.995 (active)
COc1ccnc(CS(=O)c2nc3ccc(OC(F)F)cc3[nH]2)c1OC (configuration not stated) | 1.18 ± 0.16 | 0.901 ± 0.1 | 0.879 ± 0.053 | 0.901 ± 0.056 | 1.07 ± 0.11 | 1.15 ± 0.15 | 0.999 (active)
CC(C)(C)NCC(O)COc1cccc2c1C[C@H](O)[C@H](O)C2 (some centres not stated) | 1.03 ± 0.091 | 0.97 ± 0.051 | 0.971 ± 0.034 | 0.892 ± 0.05 | 0.976 ± 0.032 | 0.961 ± 0.11 | 0.981 (active)
Cl.Cl.Fc1ccc(C(c2ccc(F)cc2)N2CCN(CC=Cc3ccccc3)CC2)cc1 | 0.834 ± 0.063 | 0.999 ± 0.065 | 1.15 ± 0.029 | 0.956 ± 0.089 | 0.896 ± 0.051 | 1.1 ± 0.16 | 0.996 (active)
O=S1(=O)N=C(SCc2ccccc2)Nc2ccc(Cl)cc21 | 0.76 ± 0.059 | 0.913 ± 0.067 | 1.16 ± 0.11 | 0.718 ± 0.074 | 1.08 ± 0.12 | 1.11 ± 0.3 | 1.02 (active)
Cc1nc(NC(=O)N2CCC[C@H]2C(N)=O)sc1-c1ccnc(C(C)(C)C(F)(F)F)c1 | 0.626 ± 0.034 | 0.894 ± 0.072 | 1.6 ± 0.66 | 0.916 ± 0.066 | 1.18 ± 0.24 | 1.32 ± 0.33 | 1.02 (active)
CC1=NN(c2ccc(Cl)cc2)C(=O)C1=Cc1c(C)nn(-c2ccc(C)cc2C)c1O | 1.01 ± 0.13 | 0.866 ± 0.097 | 0.944 ± 0.051 | 0.891 ± 0.031 | 1.06 ± 0.085 | 1.15 ± 0.17 | 0.998 (active)
Oc1cc(O)c2c(c1)OC(c1ccc(O)c(O)c1)C(O)C2 (configuration not stated) | 0.936 ± 0.098 | 0.859 ± 0.087 | 1.05 ± 0.1 | 0.891 ± 0.028 | 1.13 ± 0.17 | 1.29 ± 0.32 | 1.06 (active)
COc1cc(C2CC3CC2C(C)C3(C)C)ccc1O (configuration not stated) | 0.638 ± 0.098 | 0.716 ± 0.052 | 0.773 ± 0.078 | 0.926 ± 0.031 | 1.01 ± 0.14 | 1.34 ± 0.22 | 1.01 (active)
CN[C@H]1CC[C@@H](c2ccc(Cl)c(Cl)c2)c2ccccc21.Cl | 0.407 ± 0.039 | 0.757 ± 0.049 | 1.49 ± 0.14 | 1.18 ± 0.1 | 1.27 ± 0.084 | 1.97 ± 0.23 | 0.258 (inactive)
CCCCc1c(C)nc(NN=C(C)c2cccc([N+](=O)[O-])c2)nc1O | 0.954 ± 0.081 | 0.941 ± 0.092 | 1.11 ± 0.1 | 0.912 ± 0.032 | 1.12 ± 0.15 | 1.18 ± 0.19 | 1.01 (active)
O=C(NC1CC2CCC1C2)c1ccccc1 (configuration not stated) | 0.907 ± 0.09 | 0.994 ± 0.081 | 0.972 ± 0.046 | 1.02 ± 0.11 | 1.01 ± 0.13 | 0.869 ± 0.15 | 0.995 (active)
